The text below walks through data of the supplement of paper PMC6555819.

What all share (assay): PBM binding z-score (relative to random genomic background probes); higher = stronger binding; sequences stand for … in GC…GCGATTGACAGCGTAGAATGAAGG
The subject of experiment [1] is LXRa homodimer (NR concentration 270 nM). The essentials: (§1)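 Probes were double-stranded and carried 34-nt variable regions with direct-repeat seeds, single-nucleotide variants, half-site ablations and random human genomic background sequences, printed on custom Agilent 4×180K protein-binding microarrays. Arrays were incubated 1 h with ligand-free nuclear receptor dimers in PBS pH 7.4, 2% milk, 0.02% Triton X-100, 1 mM DTT, 0.2 mg/mL BSA and 0.4 mg/ml salmon testes DNA. Antibodies against each partner (one per run) detected binding, and scanned fluorescence was regression-normalized. Binding z-scores use the random background probes as reference.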

Experiment [2] relates to LXRb homodimer (NR concentration 270 nM). The method in brief: as §1
The test system of experiment [3] is PPARg:RXRa (NR concentration 180 nM, RXRa partner concentration 90 nM). The essentials:
as §1

In experiment [4] the test system is PPARg:RXRa 270nM:90nM, anti-RXR (NR concentration 270 nM, RXRa partner concentration 90 nM). The method in brief:
as §1

The subject of experiment [5] is PPARg:RXRa 30nM:10nM, anti-RXR (NR concentration 30 nM, RXRa partner concentration 10 nM). The essentials:
as §1

In experiment [6] the test system is PPARg:RXRa 90nM:30nM, anti-RXR (NR concentration 90 nM, RXRa partner concentration 30 nM). The method in brief: as §1
Experiment [7] relates to PPARg:RXRa DBDmut IVT, anti-RXR (DBD mutation: RXRa K156A/R161A, NR concentration 270 nM, RXRa partner concentration 90 nM). The essentials:
as §1

Experiment [8] has as its system PPARg:RXRa IVT, anti-PPARg (NR concentration 270 nM, RXRa partner concentration 90 nM). The method in brief:
as §1

Experiment [9] concerns PPARg DBDmut:RXRa IVT, anti-PPARg (DBD mutation: PPARg1 K132A/R137A, NR concentration 270 nM, RXRa partner concentration 90 nM). The method in brief: as §1
In experiment [10] the test system is PPARg DBDmut IVT, anti-PPARg (DBD mutation: PPARg1 K132A/R137A, NR concentration 270 nM). The essentials: as §1
Experiment [11] relates to PPARg homodimer (NR concentration 180 nM). The essentials:
as §1

For experiment [12], the system named is PXR homodimer (NR concentration 270 nM). The essentials:
as §1

The test system of experiment [13] is RARa:RXR (NR concentration 270 nM, RXRa partner concentration 90 nM). The method in brief:
as §1

Experiment [14] has as its system RARa homodimer (NR concentration 270 nM). The method in brief:
as §1

Experiment [15] relates to RARb homodimer (NR concentration 270 nM). The essentials: as §1
Experiment [16] concerns PXR:RXRa (NR concentration 270 nM, RXRa partner concentration 90 nM). The method in brief: as §1
Experiment [17] has as its system RARb:RXRa (NR concentration 270 nM, RXRa partner concentration 90 nM). The method in brief:
as §1

Turning to CAAACGAGGTCAAGAGGTCAAAGTCCGCTTCCCG, the PBM binding z-score was found to be 7.48 in experiment [1]; 2.92 in experiment [2]; 9.67 in experiment [3]; 7.84 in experiment [4]; 5.59 in experiment [5]; 7.61 in experiment [6]. For the same sequence, the PBM binding z-score in experiment [7] stood at 6.04; in experiment [8], 7.14; in experiment [9], 1.86; in experiment [10] it was 1.69; in experiment [11], 5.31; in experiment [12], 6.05. For the same sequence, the PBM binding z-score is 8.32 in experiment [13], 2.73 in experiment [14] and 6.42 in experiment [15].
Turning to AGTCAAAGGTCATCTAGGTAACGTAAGATATGCT, the PBM binding z-score in [1] came to 4.61; in experiment [2] it was 5.04; in experiment [4] it was 8.23; in experiment [5], 6.82; in experiment [6], 8.3; in experiment [7], 4.12. The PBM binding z-score in experiment [8] is 6.77; in experiment [9] it was 2.25; in [10] it was 1.94; in experiment [11] it was 3.75; in experiment [16], 5.44; in [12], 1.34. Besides, the results for the PBM binding z-score in [13], in [14] and in [15] were 6.03, 2.2 and 5.29, respectively.
CAAACGAGGTCAAGGTCAAAGTCGGTTTGTGCCA: the PBM binding z-score came to 4.79 in experiment [1]; 2.41 in experiment [2]; 9.01 in [3]; 7.98 in experiment [4]; 5.75 in experiment [5]; 7.37 in experiment [6]. For the same sequence, the PBM binding z-score stood at 6.4 in experiment [7]; 7.3 in experiment [8]; 3.16 in [9]; 1.96 in experiment [10]; 4.15 in experiment [11]; 4.12 in experiment [12]. The PBM binding z-score in experiment [14] was 2.66; in experiment [15] it was 5.54.
As for CAAACGAGGTCACCGGAAGGTCAAAGTCCGCATG, the PBM binding z-score in experiment [1] was found to be 6.35; in [2], 2.17; in [3] it was 9.26; in experiment [4], 8.2; in experiment [5] it was 5.78; in experiment [6], 7.55. Further, the PBM binding z-score stood at 6.23 in experiment [7]; 7.57 in [8]; 4.42 in [9]; 0.844 in experiment [10]; 6.98 in experiment [11]; 6.23 in experiment [12]. For the same sequence, the PBM binding z-score in experiment [14] was 2.61; in experiment [15] it was 6.03.
GCTTACGGGTCAAAGGTCATAGCATGAATAGAAT: the PBM binding z-score in experiment [1] was determined as 4.02; in experiment [2] it was 1.77; in experiment [4], 10.4; in [5], 12.9; in [6], 12.5; in experiment [7], 5.72. Moreover, the PBM binding z-score in [8] amounted to 7.02; in [9], 2.05; in [10] it was 1.67; in [11], 4.66; in [12], 1.47; in [14], 2.21. The PBM binding z-score in experiment [15] came out at 5.12.
TATACGGGGTCAAAGGCCAGAGTACGAATGTCGA: the PBM binding z-score in experiment [1] was found to be 4.73; in [2], 5.42; in experiment [4], 9.09; in experiment [5], 7.56; in experiment [6] it was 9.05; in [7] it was 4.38. Besides, the PBM binding z-score in experiment [8] came out at 6.45; in experiment [9] it was 4.68; in experiment [10], 3.02; in [11], 3.58; in experiment [12], 1.98; in experiment [14], 1.66. Besides, the PBM binding z-score in experiment [17] stood at 5.29; in experiment [15] it was 4.34.
With CGTCAAAGGTCAAAGGTCAGTGAAGAGATGACGG, the PBM binding z-score amounted to 5.49 in [1]; 4.46 in experiment [2]; 11.4 in experiment [3]; 9.58 in experiment [4]; 9.03 in experiment [5]; 10.4 in experiment [6]. Also, the PBM binding z-score in experiment [7] was 5.34; in experiment [8], 6.51; in [9] it was 2.46; in experiment [10], 1.92; in experiment [11] it was 4.68; in [16], 7.37. The PBM binding z-score in experiment [12] is 1.83; in [13], 9.15; in [14] it was 3.92; in experiment [15], 6.09.
In the case of CCTTAGGGGTCACGAGGTTATAGCACGACGAGCG, the PBM binding z-score in experiment [1] was determined as 1.59; in [2], 0.631; in [4] it was 9.08; in [5] it was 6.93; in experiment [6] it was 8.31; in experiment [7] it was 5.82. Also, the PBM binding z-score is 6.5 in [8]; 3.28 in experiment [9]; 2.27 in experiment [10]; 5.3 in experiment [11]; 0.897 in [12]; 2.78 in [14]. Moreover, the PBM binding z-score in [15] was 5.21.
